High-throughput results: PubChem BioAssay, The Scripps Research Institute Molecular Screening Center
Hsp70 act: Hsp70 transcriptional activators, primary screen, cell-based, HeLa, Hsp70 promoter luciferase, luminescence, 10 µM. HeLa Hsp70 promoter luciferase reporter; scaled: vehicle 0, proteasome-inhibitor control 100%. activation, % at 10 µM. actives 0.04% (n = 200,000). AID 1203, 2008;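 active = activation above the mean across all tested compounds plus 3 SD, cutoff set per campaign, cut at about 5.5% in these data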;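 also: 100% = MG132 at 30 µM as the positive control and 0% = DMSO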
S1P3 antag: S1P3 receptor antagonists, primary screen, cell-based; actives 0.27% (n = 170,000); CHO S1P3 NFAT-BLA reporter, FRET fluorescence, antagonist mode; inhibition, % at 4.98 µM;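 active = inhibition above the plate cutoff, the mean inhibition of test wells on that plate plus 3 SD, cut at about 28% in these data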;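 also: cells challenged with S1P at its EC80 of 0.8 µM; blue over green emission ratio from cleaved BLA substrate after 4 h stimulation; 0% = S1P-stimulated wells and 100% = unstimulated DMSO-only wells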
S1P4 ag: S1P4 receptor agonists, primary screen, cell-based. Sphingosine 1-phosphate receptor 4 (Homo sapiens), O95977. S1P4-expressing cell line, agonist reporter assay. activation, % at 4.98 µM. actives 0.35% (n = 220,000). AID 1509, 2009; in the data active = activation above about 11%;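 also: 0% = DMSO vehicle and 100% = reference agonist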
Target sequence (O95977 whole entry, looked up): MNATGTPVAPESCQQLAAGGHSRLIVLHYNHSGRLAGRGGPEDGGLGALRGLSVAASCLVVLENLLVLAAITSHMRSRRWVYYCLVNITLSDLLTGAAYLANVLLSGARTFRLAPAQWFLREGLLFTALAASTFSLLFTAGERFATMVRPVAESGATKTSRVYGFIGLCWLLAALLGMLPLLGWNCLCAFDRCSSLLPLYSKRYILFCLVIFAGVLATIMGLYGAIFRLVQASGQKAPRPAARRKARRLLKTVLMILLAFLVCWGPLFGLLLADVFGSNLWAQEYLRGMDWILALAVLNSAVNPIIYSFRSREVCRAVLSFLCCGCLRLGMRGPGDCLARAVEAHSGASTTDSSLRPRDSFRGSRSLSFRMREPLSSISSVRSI
Pf gamet viab: late stage P. falciparum gametocyte viability inhibitors, primary screen, ATP luminescence, HTS; P. falciparum stage V gametocytes, 24 h; inhibition, % at 10.9 µM; actives 0.065% (n = 150,000); AID 743093, 2013;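 active = inhibition above the mean plus 3 SD of compounds within the control limits, set per campaign, cut at about 38% in these data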;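 also: 0% = DMSO wells and 100% = medium only without gametocytes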
S1P4 antagonist: S1P4 receptor antagonists, primary screen, cell-based. AID 1510, 2009. inhibition, % at 4.98 µM. Sphingosine 1-phosphate receptor 4 (Homo sapiens), O95977. actives 0.26% (n = 220,000). S1P4-expressing cells, antagonist mode, reporter read-out; in the data active = inhibition above about 29%;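 also: 0% = wells stimulated with agonist and 100% = vehicle wells without agonist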
The depositor's hits bear a star; nt = no result given. Hits are enriched below; roughly 0.83% of the tested compounds scored in any of these assays.

SMILES | Hsp70 act | S1P3 antag | S1P4 ag | Pf gamet viab | S1P4 antagonist
Cc1nn(Cc2c(Cl)cccc2Cl)c(Cl)c1/C=N/NC(=O)c1cccnc1 | 0 | 6 | 2 | 19 | -12
COc1ccc(OC)c(NC(=O)CN(c2ccc(C(C)C)cc2)S(=O)(=O)c2c(C)noc2C)c1 | 0 | 54* | -6 | nt | -4
O=C1CC(c2ccc(Cl)cc2)CC(=O)C1CS(=O)(=O)c1ccccc1 (configuration not stated) | 0 | -7 | 6 | -16 | -25
CCc1ccc(C(=O)Nc2ccc(OC)c(S(=O)(=O)N3CCOCC3)c2)cc1 | 0 | -7 | 0 | 0 | 1
O=C(CC1SC(=NCCc2ccccc2)N(/N=C/c2cccs2)C1=O)Nc1ccc(Cl)cc1 (configuration not stated) | 0 | 2 | 0 | -40 | -8
Cc1ccc2[nH]c(-c3ccccc3)cc(=O)c2c1 | 1 | 60* | 2 | nt | 25
COc1cccc(C2/C(=C(\O)c3ccc4c(c3)OCCO4)C(=O)C(=O)N2CCCN(C)C)c1OC (configuration not stated) | 0 | nt | 38* | nt | -7
CC1=Nc2ccccc2/C1=C/c1c(N)n2c(S(=O)(=O)C(C)C)nsc2nc1=O | 0 | -20 | 1 | -15 | -13
CCCCn1c(NCc2cccs2)nc2ccccc21 | 0 | 3 | 1 | -7 | -12
CCc1ccc(-c2cc(C(=O)Nn3cnnc3)c3ccccc3n2)cc1 | -1 | nt | 0 | 39* | 3
COc1ccc(OCCOc2ccc(C)nc2[N+](=O)[O-])cc1 | 0 | -18 | 0 | nt | -1
COc1cc(/C=N/Nc2ccc(Cl)c(C(=O)O)c2)ccc1OC(=O)c1cccs1 | 0 | -6 | 12* | nt | -15
CC(Oc1ccc(Cl)cc1Cl)C(=O)NCCCN1CCOCC1 (configuration not stated) | 0 | 99* | 3 | nt | -20
O=C(CSc1nnc(-c2cccnc2)n1Cc1ccco1)N1c2ccccc2Sc2ccccc21 | 0 | 91* | -2 | -48 | 1
COc1ccc2[nH]c(=O)c3c(c2c1)OC(C)(C)C=C3 | 0 | 67* | 5 | nt | 0
COc1ccc(OC)c(NC(=O)CN(c2ccc(C)cc2)S(=O)(=O)c2c(C)noc2C)c1 | 0 | -2 | 0 | nt | 14
COC(=O)c1cc2sc(Cl)cc2n1CC(=O)Nc1cccc(SC)c1 | 0 | 59* | -1 | nt | -1
COc1cccc(/C=N/N2C(=O)C3C4c5ccccc5C(c5ccccc54)C3C2=O)c1OC (configuration not stated) | 0 | nt | 13* | nt | 7
O=S(=O)(c1ccc(Cl)nc1)N1CCN(Cc2ccc3c(c2)OCO3)CC1 | 0 | nt | 1 | nt | -4
CCOC(=O)N=Nc1c(O)n(CC(=O)OC)c2ccccc12 | 0 | -12 | -1 | -15 | -4
CC(C)C(C(=O)NCc1ccco1)N(C(=O)CNS(=O)(=O)c1ccc(Cl)cc1)C1CCCC1 (configuration not stated) | 0 | 14 | 11* | 22 | 8
Cc1ccc(C)n1-c1sc2c(c1C#N)CCC(C)C2 (configuration not stated) | 0 | nt | 1 | 38* | -11
CCOC(=O)c1ccc(N=c2sc(C(=O)OC)cc(=O)n2CCCN2CCOCC2)cc1 | 0 | 1 | 0 | nt | 60*
O=C(NCc1ccc2c(c1)OCO2)c1nnc(Cc2ccc(F)cc2)o1 | 0 | 106* | 1 | nt | 5
O=C(NC12CC3CC(CC(C3)C1)C2)c1cccnc1Cl | nt | nt | nt | -39 | nt
SMILES | Hsp70 act | S1P3 antag | S1P4 ag | Pf gamet viab | S1P4 antagonist
CCOC(=O)CSc1nc2cc3c(cc2cc1C)OCO3 | 0 | 2 | 1 | 39* | -18
Nc1nc(SCn2nnc3ccccc3c2=O)n[nH]1 | 0 | -8 | -2 | -29 | 6
Cc1ccc(NC(=O)CSc2nnc(CNC(=O)c3cccs3)o2)cc1 | 0 | -10 | 0 | -4 | -4
COCCCNC(=O)c1ccc(Cn2c(=O)c3ccccc3n(Cc3ccccc3C)c2=O)cc1 | 0 | nt | 0 | 17 | -12
O=C(Cc1cccs1)Nc1cccc(C(=O)Nc2ccco2)c1 | 0 | 52* | -3 | nt | -20
O=C(Cn1c(C(F)(F)F)nc2ccccc21)Nc1ccccc1C(=O)O | 0 | -18 | 1 | 39* | -2
